Test results published in ChEMBL document CHEMBL3988442, “University of Dundee, Small-Polar-MMV Screening Library” (2021).

Target: T1, Aspartate--tRNA(Asp/Asn) ligase (Mycobacterium tuberculosis (strain ATCC 25618 / H37Rv)) (UniProt P9WFW3); note: in the data most compounds retested in dose-response had high values
T1 sequence (whole entry): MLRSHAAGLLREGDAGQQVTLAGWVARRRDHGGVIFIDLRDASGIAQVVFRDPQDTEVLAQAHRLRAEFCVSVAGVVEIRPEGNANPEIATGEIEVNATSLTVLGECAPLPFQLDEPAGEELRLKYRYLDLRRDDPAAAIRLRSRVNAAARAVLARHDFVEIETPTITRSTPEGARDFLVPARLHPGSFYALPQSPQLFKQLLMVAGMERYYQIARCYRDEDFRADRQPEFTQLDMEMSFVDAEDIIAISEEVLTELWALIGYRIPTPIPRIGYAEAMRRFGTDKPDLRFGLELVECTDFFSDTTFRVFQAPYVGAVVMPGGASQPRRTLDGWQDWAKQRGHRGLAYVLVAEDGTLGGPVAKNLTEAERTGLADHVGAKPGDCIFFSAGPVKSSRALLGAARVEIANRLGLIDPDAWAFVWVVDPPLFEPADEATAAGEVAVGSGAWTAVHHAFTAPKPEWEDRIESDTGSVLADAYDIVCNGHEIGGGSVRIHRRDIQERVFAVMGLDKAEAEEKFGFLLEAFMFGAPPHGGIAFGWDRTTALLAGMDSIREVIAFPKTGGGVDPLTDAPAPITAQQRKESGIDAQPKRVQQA
Assay: Assay for Asp RNA synthetase-1 from Mycobacterium tuberculosis
Format: functional
Set-up: scale not given: direction of the effect not stated beside the values
Conditions: 30 µM

Row | Compound | Percent Effect [%]
1 | CCc1nccn1-c1cncc(C2CCCN2Cc2cccnc2)n1 (stereo not given) | 5.87
2 | CCN(Cc1nc2c(cnn2C)c(=O)[nH]1)Cc1cccs1 | -1.27
3 | Cc1nc(CN2CCCC(NCCOCC(F)(F)F)C2)no1 (stereo not given) | -8.65
4 | COCc1ccccc1CNc1cc(N2CCCC2CO)ncn1 (stereo not given) | -1.49
5 | Cc1ccc(NC2CCN(C(=O)COCC(F)(F)F)CC2)nn1 | -0.48
6 | O=C(c1ccccn1)N1CCCC(c2nccn2Cc2ccncc2)C1 (stereo not given) | 6.99
7 | COc1cc(NC(=O)c2ccccc2F)c(C(=O)N(C)C)cc1OC | 8.8
8 | O=C(CCCc1cn[nH]c1)N1CCOCC(O)C1 (stereo not given) | 5.55
9 | CN(Cc1nnc(-c2ccco2)o1)C1CCCN(c2cccnn2)C1 (stereo not given) | 0.611
10 | Cn1cc(C2CC(=O)NC23CCN(CC2CC2)CC3)cn1 (stereo not given) | -4.05
11 | CCS(=O)(=O)CC(=O)NC(c1ccccc1)C1CCCCC1 (stereo not given) | 3.23
12 | CNC(=O)c1cnc(/C=C/c2cc(OC)c(OC)c(OC)c2)s1 | -0.971
13 | Cc1nnc2n1CCN(CCS(=O)(=O)c1ccccc1)C2 | -4.37
14 | CCn1cnnc1C1CCN(C(=O)c2cc3c(s2)CCC3)CC1 | -5.31
15 | Cc1nn(C)c(N(C)C)c1CNCCCN(C)S(C)(=O)=O | -6.1
16 | CCOc1cccc2c1OCC(C(=O)NS(=O)(=O)c1ccc(C)s1)=C2 | 4.55
17 | CCc1ccc(OCC(O)CN2CCC(O)CC2)cc1 (stereo not given) | 3.31
18 | CN(C(=O)Cn1nc(-c2ccc(F)cc2)ccc1=O)C1CCS(=O)(=O)C1 (stereo not given) | 3.06
19 | O=C(CC1CC1)NCc1cn2c(n1)CN(C(=O)c1cccnc1)CC2 | 3.04
20 | COCC(=O)N1CCC(c2nc3ccc(-c4ccccc4)cn3n2)CC1 | -2.8

Row | Compound | Percent Effect [%]
21 | CC1CCCN(C(=O)c2csc(S(N)(=O)=O)c2)CC1 (stereo not given) | 0.324
22 | Cc1cnn(CCNCC(=O)NCc2ccccc2)c1 | 1.29
23 | CCOCC(O)CN1CCN(C(=O)c2cccc(F)c2)CC1 (stereo not given) | 0.145
24 | CNS(=O)(=O)c1ccc(C(=O)NCCc2ccccn2)cc1 | 9.16
25 | COC(=O)c1cccn1C1CCN(C(=O)c2cc(F)ccc2F)CC1 | 1.88
26 | Cc1cnc(C(=O)N(CCN(C)C)Cc2ccc(Cl)cc2)cn1 | -1.59
27 | Cn1ccc(C(=O)N2CCC(Cc3cnc4[nH]ccc4c3)CC2)n1 | 0.283
28 | CC(C)NC(=O)Cn1cc(-c2ccccc2)cn1 | -0.189
29 | Cc1cc(C)n(C2CCCN(C(=O)c3cc(C4CC4)on3)C2)n1 (stereo not given) | -7.81
30 | CC(C(N)=O)N(C)CCCc1cc(-c2ccccc2)no1 (stereo not given) | 4.08
31 | COc1ccc(NC(=O)c2ccc[nH]2)c(N2CCN(C(C)=O)CC2)n1 | 1.11
32 | COCCOc1ccc(NC(=O)N(C)Cc2ccsc2)cn1 | 0.514
33 | CCNc1cc2c(nn1)CCN(C(=O)Cc1noc3ccccc13)C2 | -2.87
34 | O=C(Cc1noc2ccccc12)N1CCCC1c1noc(C2CC2)n1 (stereo not given) | -3.11
35 | Cn1ccc(C(=O)NCc2ccc(N3CCCC3)nc2)cc1=O | 0.0735
36 | CCNC(=O)c1nc2c(s1)CCCN2S(C)(=O)=O | 7.8
37 | N#Cc1ccnc(N2CCN(CC(O)c3cccc(F)c3)CC2)c1 (stereo not given) | 1.79
38 | Cc1cc(C)c(CNC(=O)NCC2CCCO2)c(=O)[nH]1 (stereo not given) | -3.97
39 | CCOCC(O)CN1CCN(C(=O)c2ccccc2Cl)CC1 (stereo not given) | -4.21
40 | COc1ccc(CN(C)CC(=O)NC2(C)CCS(=O)(=O)C2)cc1F (stereo not given) | 10.4

Target: Shiga toxin 2 (Escherichia coli O157:H7) (UniProt P09385+P09386)
Assay: E. coli 0.157:H7 Shiga Toxin SOP - stx2 screening assay
Format: functional
Set-up: scale not given: direction of the effect not stated beside the values
Conditions: 30 µM

Row | Compound | Percent Effect [%]
41 | CCc1nccn1-c1cncc(C2CCCN2Cc2cccnc2)n1 (stereo not given) | -37.2
42 | CCN(Cc1nc2c(cnn2C)c(=O)[nH]1)Cc1cccs1 | 5.32
43 | Cc1nc(CN2CCCC(NCCOCC(F)(F)F)C2)no1 (stereo not given) | -8.56
44 | COCc1ccccc1CNc1cc(N2CCCC2CO)ncn1 (stereo not given) | -4.23
45 | Cc1ccc(NC2CCN(C(=O)COCC(F)(F)F)CC2)nn1 | -13.9
46 | O=C(c1ccccn1)N1CCCC(c2nccn2Cc2ccncc2)C1 (stereo not given) | 4.41
47 | COc1cc(NC(=O)c2ccccc2F)c(C(=O)N(C)C)cc1OC | -68.8
48 | O=C(CCCc1cn[nH]c1)N1CCOCC(O)C1 (stereo not given) | 5.53
49 | CN(Cc1nnc(-c2ccco2)o1)C1CCCN(c2cccnn2)C1 (stereo not given) | -78.7
50 | Cn1cc(C2CC(=O)NC23CCN(CC2CC2)CC3)cn1 (stereo not given) | -21.4
51 | CCS(=O)(=O)CC(=O)NC(c1ccccc1)C1CCCCC1 (stereo not given) | 7.43
52 | CNC(=O)c1cnc(/C=C/c2cc(OC)c(OC)c(OC)c2)s1 | -44.8
53 | Cc1nnc2n1CCN(CCS(=O)(=O)c1ccccc1)C2 | -6.96
54 | CCn1cnnc1C1CCN(C(=O)c2cc3c(s2)CCC3)CC1 | -11.1
55 | Cc1nn(C)c(N(C)C)c1CNCCCN(C)S(C)(=O)=O | -43.8
56 | CCOc1cccc2c1OCC(C(=O)NS(=O)(=O)c1ccc(C)s1)=C2 | 2.64
57 | CCc1ccc(OCC(O)CN2CCC(O)CC2)cc1 (stereo not given) | 16.1
58 | CN(C(=O)Cn1nc(-c2ccc(F)cc2)ccc1=O)C1CCS(=O)(=O)C1 (stereo not given) | 1.8
59 | O=C(CC1CC1)NCc1cn2c(n1)CN(C(=O)c1cccnc1)CC2 | -29.1
60 | COCC(=O)N1CCC(c2nc3ccc(-c4ccccc4)cn3n2)CC1 | -19.6

Row | Compound | Percent Effect [%]
61 | CC1CCCN(C(=O)c2csc(S(N)(=O)=O)c2)CC1 (stereo not given) | -19.1
62 | Cc1cnn(CCNCC(=O)NCc2ccccc2)c1 | 10.2
63 | CCOCC(O)CN1CCN(C(=O)c2cccc(F)c2)CC1 (stereo not given) | -5.86
64 | CNS(=O)(=O)c1ccc(C(=O)NCCc2ccccn2)cc1 | 14.4
65 | COC(=O)c1cccn1C1CCN(C(=O)c2cc(F)ccc2F)CC1 | 19.6
66 | Cc1cnc(C(=O)N(CCN(C)C)Cc2ccc(Cl)cc2)cn1 | 5.25
67 | Cn1ccc(C(=O)N2CCC(Cc3cnc4[nH]ccc4c3)CC2)n1 | 19.7
68 | CC(C)NC(=O)Cn1cc(-c2ccccc2)cn1 | 2.98
69 | Cc1cc(C)n(C2CCCN(C(=O)c3cc(C4CC4)on3)C2)n1 (stereo not given) | -32.5
70 | CC(C(N)=O)N(C)CCCc1cc(-c2ccccc2)no1 (stereo not given) | 15
71 | COc1ccc(NC(=O)c2ccc[nH]2)c(N2CCN(C(C)=O)CC2)n1 | 0.954
72 | COCCOc1ccc(NC(=O)N(C)Cc2ccsc2)cn1 | -8.11
73 | CCNc1cc2c(nn1)CCN(C(=O)Cc1noc3ccccc13)C2 | 24.9
74 | O=C(Cc1noc2ccccc12)N1CCCC1c1noc(C2CC2)n1 (stereo not given) | 8.27
75 | Cn1ccc(C(=O)NCc2ccc(N3CCCC3)nc2)cc1=O | -33.5
76 | CCNC(=O)c1nc2c(s1)CCCN2S(C)(=O)=O | -17.3
77 | N#Cc1ccnc(N2CCN(CC(O)c3cccc(F)c3)CC2)c1 (stereo not given) | 5.66
78 | Cc1cc(C)c(CNC(=O)NCC2CCCO2)c(=O)[nH]1 (stereo not given) | 24.8
79 | CCOCC(O)CN1CCN(C(=O)c2ccccc2Cl)CC1 (stereo not given) | 24.8
80 | COc1ccc(CN(C)CC(=O)NC2(C)CCS(=O)(=O)C2)cc1F (stereo not given) | -2.83
